# Test results from article PMC7819943, “Rice protein-binding microarrays: a tool to detect cis-acting elements near promoter regions in rice”.
# In all, about 68,000 sequences were measured (“fluorescence intensity (a.u.)”: median about 9,100, highest 2% from about 16,000 on). The sample as a whole holds a higher share of the highest values than the screen did.
# Molecular target: OsWRKY34 (Oryza sativa, UniProt Q0JBA9 1-250)
# Assay: protein-binding microarray (RPBM); PBS, 2% BSA, 51.3 ng/ul salmon testes DNA, 50 uM zinc acetate, 200 nM TF, 25 C, 1 h; high values mean tight binding
# Conditions: protein: recombinant; tags: N-terminal polyhistidine and DsRed monomer fusion (pET32a); label: CyDye5-dUTP incorporated in the synthesized complementary strand; 3' TTTTT single-stranded linker to array surface; dsDNA, one strand shown
# Method in brief: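 The binding signal is fluorescence intensity per array feature (arbitrary units). Readings came from an Axon 4000B scanner after a washed, 2% BSA-blocked, double-stranded custom Agilent array had been incubated for 1 h at 25 °C with 200 nM protein and 50 µM zinc acetate. The protein was a Ni–NTA-purified transcription factor fused N-terminally to polyhistidine and DsRed, expressed in E. coli BL21-CodonPlus.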
# OsWRKY34, sequence (Q0JBA9 entry or part of it): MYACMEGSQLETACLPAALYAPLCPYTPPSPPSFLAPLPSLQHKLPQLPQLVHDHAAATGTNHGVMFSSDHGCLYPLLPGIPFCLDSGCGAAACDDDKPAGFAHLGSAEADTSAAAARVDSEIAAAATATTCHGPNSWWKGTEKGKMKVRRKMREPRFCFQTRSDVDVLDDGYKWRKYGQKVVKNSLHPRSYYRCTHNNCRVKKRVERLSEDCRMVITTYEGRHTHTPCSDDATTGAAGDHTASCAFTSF
row,Sequence,binding signal
1,ACTGTTCATTGTTGATGGCCTTTTCCAAAAACTAGAAAAGCGGAGTCACCTAGTGCAG,8460 fluorescence intensity (a.u.)
2,GCAGGCGGAGGCGGAGGCGGAGGCGGAGGCGGCGGCGGCGCGGAGTCACCTAGTGCAG,8950 fluorescence intensity (a.u.)
3,GCCAGTTAGGGACCTAGGGACTTGGGTTGGGCGGGAACTTCGGAGTCACCTAGTGCAG,14100 fluorescence intensity (a.u.)
4,TGACGCCGTTAACTTTTTCTCACATATTTGACTATTTGTCCGGAGTCACCTAGTGCAG,10900 fluorescence intensity (a.u.)
5,ATGTTTGACACCGTTGACTTTTTAGTACGTGTTTGACCATCGGAGTCACCTAGTGCAG,28200 fluorescence intensity (a.u.)
6,AGCCACGACCCAATCTTCGCTGCGGTTGACTTTAAATTAACGGAGTCACCTAGTGCAG,9760 fluorescence intensity (a.u.)
7,ATTAATTCTGTTTTTTTCAAGTCTCTCTCGCTCTCGCTCCCGGAGTCACCTAGTGCAG,8820 fluorescence intensity (a.u.)
8,TCCCCACCTGTCAGTACTTATGTTTTGACTTTTTGACCCACGGAGTCACCTAGTGCAG,14300 fluorescence intensity (a.u.)
9,GCTAGACTATCATCAGCAAGCTAGCAATTAAAGGCCTTGTCGGAGTCACCTAGTGCAG,64200 fluorescence intensity (a.u.)
10,CTGTGCGGGAGGTGGAGATGGAGATGGTGGGTGGATCGGACGGAGTCACCTAGTGCAG,8630 fluorescence intensity (a.u.)
11,TCGCTAGGAGTGGTGGTGGTGGTGGGAGGAGGAGGCGATGCGGAGTCACCTAGTGCAG,13000 fluorescence intensity (a.u.)
12,CCAGTGGTGGAGTGGAGTGGTGGTGGGGAGACGTGAGGAGCGGAGTCACCTAGTGCAG,8630 fluorescence intensity (a.u.)
13,CCACCATGGTCTCGCTCATTCTGTTTGCTTCACCTACTCTCGGAGTCACCTAGTGCAG,14500 fluorescence intensity (a.u.)
14,GTGGGCAGATTTAGTTTTAATGGGTGTGGGTACGGAGAGTCGGAGTCACCTAGTGCAG,8900 fluorescence intensity (a.u.)
15,TCCGTATTTTAATGTATGACGCCGTTGACTTTTTATCCAACGGAGTCACCTAGTGCAG,21400 fluorescence intensity (a.u.)
16,ATGTAAGTCATTCTAGCATTTTTTACATTCATATTGATGTCGGAGTCACCTAGTGCAG,9380 fluorescence intensity (a.u.)
17,CTCCGTCCCATAATATAAGGGATTTTGACTTTTTACTTGCCGGAGTCACCTAGTGCAG,11200 fluorescence intensity (a.u.)
18,GTGGGATTCGCCTGCTTGCTTGCTGGGGCCTTGGGAAATGCGGAGTCACCTAGTGCAG,8230 fluorescence intensity (a.u.)
19,CACCCTCTCCCGTGTTCCACCCCGCCCGCGAATCATATCCCGGAGTCACCTAGTGCAG,9340 fluorescence intensity (a.u.)
20,ATCTTGGGAAGGCCGTTACTCACTCTAGACTTTACTCCTCCGGAGTCACCTAGTGCAG,8270 fluorescence intensity (a.u.)
21,GATTTGGGGATTTGGGGTTTGATTTAGGATGTGCATGCCACGGAGTCACCTAGTGCAG,21400 fluorescence intensity (a.u.)

row,Sequence,binding signal
1,GTTTTTTTTTTTTGGCGCAGGGAGTGGTGGCGTGGTGTGTCGGAGTCACCTAGTGCAG,8170 fluorescence intensity (a.u.)
2,TCCCACGATTTCCTTTCCTGCTTTTCTCATCCCTTTTGTTCGGAGTCACCTAGTGCAG,16500 fluorescence intensity (a.u.)
3,CCCGCGTCTCGGCCCTCTCCGTCCTCGTTGCTTCCGACGCCGGAGTCACCTAGTGCAG,8780 fluorescence intensity (a.u.)
4,TTGGTGACTAAGCAGCTAGCTCATATTCCGTTTCAGCTTCCGGAGTCACCTAGTGCAG,9770 fluorescence intensity (a.u.)
5,CATCTGCACGCATATATATCTGTAAACTCAGCGCGTTTTTCGGAGTCACCTAGTGCAG,8100 fluorescence intensity (a.u.)
6,GTCAAATTTCTGTGCTCCATAAGATCTCTTCTCTTTTTTTCGGAGTCACCTAGTGCAG,16700 fluorescence intensity (a.u.)
7,CCTTGGGCTGTTTTACCATGGTTTTTGCACACGTGGATGACGGAGTCACCTAGTGCAG,10100 fluorescence intensity (a.u.)
8,CACGATGATTGTTGCTGCACCATAGTCTCCATGTGTGTACCGGAGTCACCTAGTGCAG,8410 fluorescence intensity (a.u.)
9,ATATATATATATATATATATAGACGTATTCCTGTATCCGCCGGAGTCACCTAGTGCAG,21000 fluorescence intensity (a.u.)
10,AGTGTTAGTTGACTGTTAGTCAAAGGTTAGTTTTTTTCGTCGGAGTCACCTAGTGCAG,9180 fluorescence intensity (a.u.)
11,TTTTCTTTCCTTTATTATTTTCTTTATCCTTTTTTTCTCCCGGAGTCACCTAGTGCAG,9250 fluorescence intensity (a.u.)
12,ATATGCTGTCTTTTACTTGACTTGTAGTGCAACCTTCCACCGGAGTCACCTAGTGCAG,12100 fluorescence intensity (a.u.)
13,GGTCCATCACTCCAAGGTCAGTGCTTTTTTATTTACTCTACGGAGTCACCTAGTGCAG,14600 fluorescence intensity (a.u.)
14,TTGACTTTTTCTCACATGTTTGACCATTCGTCTTATTCAACGGAGTCACCTAGTGCAG,15400 fluorescence intensity (a.u.)
15,CTATAAATACACGACGTCTCTCCGCTGGCTTACACACAACCGGAGTCACCTAGTGCAG,10100 fluorescence intensity (a.u.)
16,AAGATAGATGCCACTAATTTTTACACTGTATTTTGTAACTCGGAGTCACCTAGTGCAG,8290 fluorescence intensity (a.u.)
17,AACGTACTAATGCATGACACCGTTGACTTTTTTTCAACGTCGGAGTCACCTAGTGCAG,40400 fluorescence intensity (a.u.)
18,GTGCTCGATGCTCGATGCCCTCCTTTTCCGCCATCTTTTTCGGAGTCACCTAGTGCAG,10200 fluorescence intensity (a.u.)
19,ATGGGAGGTGGGTGGTACCGTGGTGGTGGTCGCAGATCTGCGGAGTCACCTAGTGCAG,27200 fluorescence intensity (a.u.)
20,CTTTTCTCATCCCTTTTGTTTCTTCACTCCGGCTCACCGCCGGAGTCACCTAGTGCAG,8230 fluorescence intensity (a.u.)
21,GTCTCATGTCACACTCACGTAGCTATATTTTTTATATTATCGGAGTCACCTAGTGCAG,9120 fluorescence intensity (a.u.)
